The results in this text go back to the supplement of paper PMC8728848.

About 410 targets per protein were measured; listed, in parts, are those with the strongest signals and a random draw of the rest.

Assay in all cases: glycan array binding signal (z-score within array); higher = stronger binding
Settings in all cases: glycan notation: IUPAC condensed, linker removed

Test [1] addresses Neu5Ac(a2-3)Gal(b1-3)GalNAc(b1-4)[Neu5Ac(a2-8)Neu5Ac(a2-3)]Gal(b1-4)Glc. In outline:
(§1)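 Columns mapping to the same glycan were averaged after glycan names were converted to IUPAC-condensed notation. The data come from 3228 arrays in the Consortium for Functional Glycomics database, limited to those with an available protein sequence. Binding is reported as a within-array Z-score averaged across arrays of one protein sequence and across linkers.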

For test [2], the target named is Neu5Ac(a2-3)Gal(b1-3)GalNAc6S. In outline: as §1
Test [3] concerns the target Neu5Ac(a2-3)Gal(b1-3)GlcNAc(b1-2)Man. In outline: as §1
The target of test [4] is Neu5Ac(a2-3)Gal(b1-3)GlcNAc(b1-2)Man(a1-3)[Neu5Ac(a2-3)Gal(b1-3)GlcNAc(b1-2)Man(a1-6)]Man(b1-4)GlcNAc(b1-4)GlcNAc. The gist of the method:
as §1

The target of test [5] is Neu5Ac(a2-3)Gal(b1-4)GlcNAc(b1-2)Man(a1-3)[GlcNAc(b1-4)][Neu5Ac(a2-3)Gal(b1-4)GlcNAc(b1-2)Man(a1-6)]Man(b1-4)GlcNAc(b1-4)GlcNAc. In outline: as §1
Test [6] addresses Neu5Ac(a2-3)Gal(b1-4)GlcNAc(b1-2)[Neu5Ac(a2-3)Gal(b1-4)GlcNAc(b1-4)]Man(a1-3)[GlcNAc(b1-4)][Neu5Ac(a2-3)Gal(b1-4)GlcNAc(b1-2)[Neu5Ac(a2-3)Gal(b1-4)GlcNAc(b1-6)]Man(a1-6)]Man(b1-4)GlcNAc(b1-4)GlcNAc. In outline:
as §1

In test [7] the target is Neu5Ac(a2-3)Gal(b1-4)GlcNAc(b1-3)[Neu5Ac(a2-3)Gal(b1-4)GlcNAc(b1-6)]GalNAc. The gist of the method: as §1
Test [8] concerns the target Neu5Ac(a2-3)Gal(b1-4)GlcNAc6S. In outline: as §1
In test [9] the target is Neu5Ac(a2-3)Gal(b1-4)[Fuc(a1-3)]GlcNAc. In outline:
as §1

Test [10] has as its target Neu5Ac(a2-3)Gal(b1-4)[Fuc(a1-3)]GlcNAc(b1-6)[Gal(b1-3)]GalNAc. In outline:
as §1

In test [11] the target is Neu5Ac(a2-3)Gal6S(b1-4)GlcNAc. The gist of the method: as §1
The target of a further test is Neu5Ac(a2-8)Neu5Ac. The gist of the method: as §1
Test [12] addresses Neu5Gc(a2-3)Gal(b1-3)GlcNAc. In outline:
as §1

B1: Cohesin-hDCIR (Homo sapiens) (protein)
chain: LDDLDAVRIKVDTVNAKPGDTVRIPVRFSGIPSKGIANCDFVYSYDPNVLEIIEIEPGDIIVDPNPDKSFDTAVYPDRKIIVFLFAEDSGTGAYAITKDGVFATIVAKVKEGAPNGLSVIKFVEVGGFANNDLVEQKTQFFDGGANVGDTTEPATPTTPVTTPTTTDDLDAASQKYSQLLEKKTTKELVHTTLECVKKNMPVEETAWSCCPKNWKSFSSNCYFISTESASWQDSEKDCARMEAHLLVINTQEEQDFIFQNLQEESAYFVGLSDPEGQRHWQWVDQTPYNESSTFWHPREPSDPNERCVVLNFRKSPKRWGWNDVNCLGPQRSVCEMMKIHLHHHHHH
In the case of B1, the “glycan array binding signal (z-score)” value is -0.554 in test [1]; 1.41 in test [2]; -0.373 in [3]; -0.312 in test [4]; -0.66 in test [5]; -0.508 in test [6]. Moreover, the “glycan array binding signal (z-score)” value in test [7] was 0.114; in [8] it was -0.518; in [9], -0.342; in test [10], -0.187; in [11], -0.608; with Neu5Ac(a2-8)Neu5Ac it was -0.297. The “glycan array binding signal (z-score)” value in test [12] is -0.174.
